Experimental data as given in PubChem BioAssay (NCATS).
“And” between values parts separate entries of the source, which are not always exact repeats. Equal values may be shown once.

Test: qHTS drug screen for cell cycle checkpoint inhibitors in PARPi-resistant BRCA-mutant ovarian cancer cell lines. (AID 1963452)
Settings: PEO1/OlaR viability, CellTiter-Glo luminescence, 96 h; measured here: PEO4 Z-AUC; stronger effect = lower value
How it was run: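 PEO1, PEO4 and PEO1/OlaR ovarian cancer cells, 600 per well, exposed 96 h at 37C to a dilution series. Viability read by CellTiter-Glo luminescence, normalized to DMSO and empty wells; activity summarized as Z-AUC.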

SMILES	Z-AUC
Cn1cncc1C(N)(c1ccc(Cl)cc1)c1ccc2c(c1)c(-c1cccc(Cl)c1)cc(=O)n2C (centres undefined)	-0.873
COc1cc(C(=O)NC2CCN(C)CC2)c(F)cc1Nc1ncc2c(n1)N(C1CCCC1)CC(F)(F)C(=O)N2C	-2.16
Cc1ccc(-c2ccc3ncc4c(c3n2)n(C2CCN(C(=O)[C@H](C)O)CC2)c(=O)n4C)cn1	-2.23
COC(=O)N(C)c1c(N)nc(-c2nn(Cc3ccccc3F)c3ncccc23)nc1N	0.894
Cc1c(F)cc(C(=O)NC2CC2)cc1-c1c(F)cn2c(C(C)(C)C)nnc2c1F	1.81
CC(C)c1cc(CNc2nc(Nc3cc(C4CC4)[nH]n3)cc(N3CCN(C)CC3)n2)on1	-2.1
CC[C@H](NC(=O)[C@H](CS(=O)(=O)CC1CC1)N[C@@H](c1ccc(F)cc1)C(F)(F)F)C(=O)C(=O)NC1CC1	1.51
C[C@H]1Oc2cc(cnc2N)-c2c(nn(C)c2C#N)CN(C)C(=O)c2ccc(F)cc21	-0.356 and 0.596
Cc1[nH]nc(C(F)(F)F)c1Cc1sc2c(c1C(=O)N1C[C@](C)(O)CO1)c(=O)n(C)c(=O)n2C(C)C	0.623
CNC(=O)c1cc(Oc2ccc3nc(N[C@@H]4CCCC[C@H]4O)sc3c2)ccn1	-0.476
Cc1cnc(Nc2ccc(F)cc2Cl)nc1-c1c[nH]c(C(=O)NC(CO)c2cccc(Cl)c2)c1 (centres undefined)	-0.952
CN(C)C/C=C/C(=O)Nc1cccc(C(=O)Nc2cccc(Nc3ncc(Cl)c(-c4c[nH]c5ccccc45)n3)c2)c1	-1.32
CN1CCN(C2CCC(n3cc(-c4ccc(Oc5ccccc5)cc4)c4c(N)ncnc43)CC2)CC1 (centres undefined)	-0.439
CNC(=O)c1cccc(-c2ccc3c(N4CCOC[C@@H]4C)nc(N4CCOC[C@@H]4C)nc3n2)c1	-0.994
CCCN1CCN(c2ccc(C(=O)NC3(C(=O)NCC#N)CCCCC3)cc2)CC1	0.558
CNCc1ccc(-c2cc(-c3nc(-c4ccc(S(=O)(=O)C(C)C)cc4)cnc3N)on2)cc1	0.605
CCN1CCN(Cc2ccc(NC(=O)c3ccc(C)c(NC(=O)c4cncc(-c5cccs5)c4)c3)cc2C(F)(F)F)CC1	-0.887
NC(=O)[C@H]1CCS[C@@H]2C[C@]3(CCCN3C(=O)Cc3ccc(NC(=O)COc4ccc(Cl)cc4Cl)cc3)C(=O)N12	0.0247
CO[C@H]1C[C@@H]2CC[C@@H](C)[C@@](O)(O2)C(=O)C(=O)N2CCCC[C@H]2C(=O)O[C@H]([C@H](C)C[C@@H]2CC[C@@H](OP(C)(C)=O)[C@H](OC)C2)CC(=O)[C@H](C)/C=C(\C)[C@@H](O)[C@@H](OC)C(=O)[C@H](C)C[C@H](C)/C=C/C=C/C=C/1C	-0.0432
Cc1cc(Nc2cc(N3CCN(C)CC3)nc(/C=C/c3ccccc3)n2)n[nH]1	-1.32
COc1cc2ncnc(Nc3ccc(F)c(Cl)c3)c2cc1NC(=O)/C=C/CN1CCCCC1	-1.24
COc1c(Nc2ncc(Cl)c(N[C@H]3[C@@H](C(N)=O)[C@@H]4C=C[C@H]3C4)n2)ccc2c1CC[C@@H](N1CCOCC1)CC2	0.103
c1cn2cc(-c3ccc4cn[nH]c4c3)nc(Nc3ccc(N4CCOCC4)cc3)c2n1	0.447
CC(C)c1c2cc(-c3ccnc(NC4CCC(NC5CCOCC5)CC4)n3)ccc2nn1C (centres undefined)	-1.88
CCCCc1nc2cc(/C=C/C(=O)NO)ccc2n1CCN(CC)CC	-0.293
O=C(NOCC(O)CO)c1ccc(F)c(F)c1Nc1ccc(I)cc1F (centres undefined)	-0.907
CS(=O)(=O)N1CCC(NC(=O)c2[nH]ncc2NC(=O)c2c(Cl)cccc2Cl)CC1	-1.67
CCCCNc1ncc2c(-c3ccc(CN4CCN(C)CC4)cc3)cn(C3CCC(O)CC3)c2n1 (centres undefined)	-1.13 and -0.785
Nc1ccc(/C=C/C(=O)NCc2cc3cc(-c4ccc(C(=O)N5CCC(F)(F)CC5)cc4)cc(-c4ccc(F)cc4)c3o2)cn1	-0.788
